High-throughput results from PubChem.
Most compounds without a hit are left out; they make up all but 1.1% or so of the library.
LmPK inh = blocks Leishmania mexicana pyruvate kinase activity; Potency, µM (titrated, usually from 57.5 µM), without a hit: at the highest dose activity change, negative = inhibition, usual class: inhibitors; purified LmPK, Kinase-Glo ATP luminescence, 1 h; actives 0.37% (n = 290,000); Q27686; note: % is set by controls: 0 for no effect and ±100 for the full control effect
Target sequence (Q27686 whole entry, looked up): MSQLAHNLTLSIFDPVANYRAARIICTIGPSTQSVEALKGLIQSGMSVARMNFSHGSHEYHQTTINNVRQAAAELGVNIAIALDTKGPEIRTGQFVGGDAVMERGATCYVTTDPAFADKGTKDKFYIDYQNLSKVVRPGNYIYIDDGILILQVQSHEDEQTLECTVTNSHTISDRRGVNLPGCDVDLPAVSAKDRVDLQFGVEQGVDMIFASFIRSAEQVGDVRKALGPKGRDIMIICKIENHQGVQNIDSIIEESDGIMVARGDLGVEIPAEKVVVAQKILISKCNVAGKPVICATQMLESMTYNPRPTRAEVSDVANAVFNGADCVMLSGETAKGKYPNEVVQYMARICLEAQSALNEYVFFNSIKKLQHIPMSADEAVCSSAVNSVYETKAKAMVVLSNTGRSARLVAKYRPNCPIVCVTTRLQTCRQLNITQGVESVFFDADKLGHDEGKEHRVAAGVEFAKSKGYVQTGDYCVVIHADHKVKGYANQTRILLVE
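0.1 nM LmPK, 0.5 mM PEP, 0.1 mM ADP; 50 mM imidazole pH 7.2, 7 mM MgCl2, 50 mM KCl; 1 h RT. Kinase-Glo luminescence readout, normalized to no-enzyme (full inhibition) and uninhibited wells.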
RE007 growth inh = less growth of the S. pombe RE007 Vpr strain; Potency, µM (top dose mostly 92.2 µM), for the others: top-dose activity change, negative = less growth, hits mostly inhibitors; AID 651644; actives 0.21% (n = 360,000); S. pombe RE007 Vpr strain, BacTiter-Glo ATP luminescence, 24 h; active = well fitted falling curve with a large enough effect; inconclusive = small, poorly fitted or top-dose-only effect; inactive = no such curve, though single readings can be large or run the other way; note: % is set by controls: 0 for no effect and ±100 for the full control effect; nearly all actives have a fitted effect of over 50% in size
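Fission yeast strain RE007, carrying one chromosomally integrated HIV-1 vpr copy, was seeded at OD 0.01 in PMG+AL medium with 23 nL pinned compound. After 24 h at 30 °C and 99% humidity, viability was read by BacTiter-Glo luminescence.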
SARS PLP yeast = blocks SARS-CoV papain-like protease in a yeast assay; S. cerevisiae expressing SARS-CoV PLpro, growth rescue; Potency, µM (highest dose often 32.9 µM), without a hit: top-dose activity, positive = growth rescue, actives largely listed as activators; actives 0.19% (n = 330,000); AID 485353; calls by dose curve; note: 0% is about no effect; nearly all actives have a fitted effect of over 55% in size
TbPYK inhibitor = T. brucei pyruvate kinase inhibition | TbPYK enzyme, Kinase-Glo Plus ATP luminescence, 45 min | Potency, µM (doses to about 76.8 µM), for the others: top-dose activity, negative = inhibition, usual class: inhibitors | actives 0.12% (n = 410,000) | AID 624173; note: % is set by controls: 0 for no effect and ±100 for the full control effect; nearly all actives have a fitted effect of over 50% in size
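TbPYK + substrate in 50 mM TEA pH 7.2, 100 mM KCl, 10 mM MgCl2, 0.05% BSA, 0.01% Tween-20; cpd pinned; ADP 130 uM final; 45 min RT; Kinase-Glo Plus 10 min; luminescence endpoint.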
FBPA Giardia inh = blocks Giardia fructose-bisphosphate aldolase activity; A8B2U2; purified Giardia FBPA; Potency, µM (top dose mostly 59.6 µM), for inactives: at the top dose activity, negative = inhibition, actives largely listed as inhibitors; actives 0.71% (n = 290,000); AID 2451; note: % is set by controls: 0 for no effect and ±100 for the full control effect; nearly all actives have a fitted effect of over 55% in size
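Giardia FBPA (40 nM reagent) was preincubated 10 min at RT with compound (up to 57.5 uM final), then substrate plus GAPDH/TPI/NAD/arsenate coupling system with diaphorase/resazurin was added; resorufin fluorescence (525/598 nm) was read after 20 min.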
The depositor's hits bear a star; ? = inconclusive; · = not tested or not shown; ! = not active in a repeat; [ ] = dose if it differs, or a comment. Unless noted, calls come from the whole dose curve; as a rule, active = well fitted curve in the direction sought with a large enough effect; inconclusive = small, poorly fitted or top-dose-only effect, or another doubt; inactive = no such curve, though single readings can be large; an effect the other way counts as inactive or inconclusive. Potency is the fitted concentration of half-maximal effect.

SMILES	LmPK inh	RE007 growth inh	SARS PLP yeast	TbPYK inhibitor	FBPA Giardia inh
CO[C@@H]1[C@@H]([C@H](C)[C@@H]2O[C@@]3(CC[C@@](C)([C@H]4CC[C@@](C)([C@H]5O[C@H]([C@H]6O[C@](C)(O)[C@H](C)C[C@@H]6C)C[C@H]5O[C@H]5C[C@@H](OC)[C@H](OC)[C@@H](C)O5)O4)O3)C[C@@H](O)[C@@H]2C)O[C@@](O)(CC(=O)O)[C@H](C)[C@H]1OC	·	·	·	0%	·
O=[As](O)(O)c1ccc(N=Nc2ccc(O)cc2)cc1	-7%	·	2%	-2%	3%
Cc1ccccc1CSCC1Nc2ccc(C(=O)NCCc3ccccc3)cc2NC1=O (stereo unspecified)	·	32µM*	·	?	·
Cn1c(=O)c(C(=O)NNC(=O)c2cccc(Cl)c2)c(O)c2ccccc21	2%	13µM*	-2%	0%	8%
CCOC(=O)N1CCN(C(=S)NC(=O)c2cccc(OC)c2)CC1	·	32%	5%	-14%	·
O=C1[O][Sb-]23[O]C(=O)C([O]2)C2[O][Sb-]4([O]C(=O)C([O]4)C1[O]3)[O]C2=O	·	·	·	3%	·
Fc1ccc(-n2c(Cc3cccs3)n[nH]c2=S)cc1Cl	-21%	4%	0%	?	3%
C[C@](N)(Cc1ccc(O)c(O)c1)C(=O)O	3%	7%[18.4 µM]	3%	-7%	18µM*!
CO[C@H]1C[C@@H]2CC[C@@H](C)[C@@](O)(O2)C(=O)C(=O)N2CCCC[C@H]2C(=O)O[C@H]([C@H](C)C[C@@H]2CC[C@@H](OCCO)[C@H](OC)C2)CC(=O)[C@H](C)/C=C(\C)[C@@H](O)[C@@H](OC)C(=O)[C@H](C)C[C@H](C)/C=C/C=C/C=C/1C	·	·	·	3%	·
O=Nc1c(-c2ccccc2)cc2ccccn12	-6%	13µM*	-20%	-2%	-29%
COc1cccc(NS(=O)(=O)c2cc3c4c(c2)C(C)C(=O)N4CCC3)c1 (stereo unspecified)	·	·	·	-2%	·
CC(CNC(=O)c1ccc(CSc2nc3ccncc3n2Cc2cccc(F)c2)cc1)c1ccccc1 (stereo unspecified)	·	·	·	3%	·
Cc1ccc(N/N=C/c2c(C)c(C#N)c(=O)n(C)c2O)cc1C	2%	-7%	0%	-18%	13µM*
CCN(CC)c1ccc(C(=C2C=CC(=[N+](CC)CC)C=C2)c2ccccc2)cc1	·	4.5µM*	·	?	18µM*
CCn1c(C)nc2cc(-c3nc4n(n3)Cc3ccccc3-4)ccc21	16µM*	5.6µM*	-33%	?	-9%
O=C(O)c1ccc2nc(-c3ccco3)c(-c3ccco3)nc2c1	-24%	-11%	0%	?	6.3µM*
CCCCn1c(-c2cc(Cl)ccc2OC)n[nH]c1=S	13µM*	5%	·	?	9%
COc1cccc(C(=O)Nc2cccc(OCC(=O)O)c2)c1	35µM*	-11%	-5%	-19%	2%
COCCCNC(=O)c1sc2nc(C)c(C(=O)Nc3ccc(C)cc3C)c(-c3ccc(Cl)cc3)c2c1N	·	·	·	0%	·
CCc1cc(-c2n[nH]c(=S)n2CC)cs1	-22%	42%	23%	10µM*	8%
O=[N+]([O-])c1cccc(/C=N/Nc2nccnc2Cl)c1	14µM*	-14%	-9%	-19%	-25%
CSCC[C@H](NC(=O)[C@H](Cc1c[nH]c2ccccc12)NC(=O)CNC(=O)[C@H](Cc1ccc(O)cc1)NC(=O)[C@H](C)NC(=O)[C@H](CCC(=O)O)NC(=O)[C@H](CCC(=O)O)NC(=O)[C@H](CCC(=O)O)NC(=O)[C@H](CCC(=O)O)NC(=O)[C@H](CCC(=O)O)NC(=O)[C@H](CC(C)C)NC(=O)[C@H](Cc1c[nH]c2ccccc12)NC(=O)[C@@H]1CCCN1C(=O)CNC(=O)[C@@H]1CCC(=O)N1)C(=O)N[C@@H](CC(=O)O)C(=O)N[C@@H](Cc1ccccc1)C(=O)NCC(=O)O	·	·	·	·	-1%
COc1cc(C(=O)O/N=C2\C=CC(=O)C(C)=C2)cc(OC)c1OC	-5%	?	-17%	-8%	20µM*
Cc1ccc(C(=O)Nc2ccc3c(c2)OCO3)o1	18µM*	?	-10%	?	-23%
CCc1ccc(S(=O)(=O)c2cnc3ccc(OC)cc3c2N2CCCC(C)C2)cc1 (stereo unspecified)	·	·	·	3%	·
SMILES	LmPK inh	RE007 growth inh	SARS PLP yeast	TbPYK inhibitor	FBPA Giardia inh
O=C(O)CSC1CC(=O)N(c2ccc(Cl)c(Cl)c2)C1=O (stereo unspecified)	1%	11µM*	-36%	7%	13%
CCc1cc[n+](-c2nc([O-])sc2C=O)cc1	-4%	-2%	-1%	-9%	?
CCOc1ccc(NC(=O)c2ccccn2)cc1	13µM*	?	-52%	-12%	0%
O=C(N/N=C\c1c(O)ccc2ccccc12)c1ccc(O)cc1	0%	10%	13µM*	4%	12%
COc1cccc(OC)c1C(=O)NC(C)C12CC3CC(CC(C3)C1)C2 (stereo unspecified)	-3%	10µM*	-40%	-1%	4%
CC1(C)O[C@@H]2[C@H](O1)[C@@H](COS(=O)(=O)O)O[C@H]2n1cnc2c(N)ncnc21	·	·	-11%	·	·
S=c1[nH]nc(-c2ccc(Cl)cc2)n1/N=C/c1ccco1	-7%	1%	0%	4µM*	3%
O=C(Nc1ccc(Cl)cc1Cl)c1cccc(N2C(=O)C=CC2=O)c1	12%	1.3µM*	-19%	?	·
CCc1ccc(NC(=O)c2cc3c([nH]c2=O)CC(C)(C)CC3=O)cc1	·	·	·	4%	·
COc1cccc(NC(=S)NN2CCN(C)CC2)c1	5%	-10%	-3%	-2%	·
Clc1ccc(CCNC(c2ccc(Cl)cc2)c2nnc(-c3ccccc3)o2)cc1 (stereo unspecified)	·	·	·	6%	·
COc1ccc(CCNC(=O)Cc2c(C)c3cc4c(C(C)(C)C)coc4c(C)c3oc2=O)cc1	·	·	·	-8%	·
Cc1ccccc1/C(N)=N/OC(=O)c1ccc(F)cc1	16µM*	-10%	-3%	-12%	0%
CCOc1ccc(N2C(=O)CC(N3CCN(c4ccccc4OC)CC3)C2=O)cc1 (stereo unspecified)	3%	28µM*	-33%	-3%	-2%
CCCOc1ccc(C2=NC(c3ccc(F)cc3)=Nc3ccc(OC)cc3N2)cc1	·	·	·	-7%	·
CCOC(=O)COc1ccc2c(C)c(CCN(CC)CC)c(=O)oc2c1	·	·	·	21%	·
N/C(=N/OC(=O)c1ccccc1F)c1nonc1N	14µM*	10%	-2%	?	2%
COC(=O)Nc1ccc(-c2nc(N3CCOCC3)c3cnn(C4CCN(C(=O)OC)CC4)c3n2)cc1	·	·	·	-1%	·
Cc1nn(C)c(C(=O)NC(=S)Nc2ccccc2Br)c1Cl	-9%	-7%	-5%	0%	·
O=C(CCCn1c(=O)c2sccc2n(Cc2cccc(Cl)c2)c1=O)NCc1ccc2c(c1)OCO2	·	·	·	3%	·
O=C(CSc1n[nH]c(-c2ccncc2)n1)c1ccccc1	-9%	-6%	-2%	-13%	6%
